# Source: PubChem BioAssay (NCATS)
# Values joined by “and” are separate entries in the source; they are usually repeats but may differ in a detail not shown here. Identical values can stand only once. Values without a mark were called inactive. Results filed as inconclusive are left out. Entries that show only a call come without a potency. Active and inactive are the calls of the source. Unless noted, the call rests on the fitted dose curve.
# What was measured:
# [1] = AP1 Signaling Pathway (AID 357; active means well fitted curve in either direction with a large enough effect, not every such curve was filed as active;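 further: ME-180 reporter cells stimulated with EGF at its EC50 level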); details: ME-180 AP-1-bla reporter, EGF-induced, beta-lactamase ratio, 5 h; at 17.2 µM (top of the series) unless noted
# Outline: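 A ratiometric CCF4 readout (405 nm excitation; 460 and 530 nm emission) quantified AP-1-driven beta-lactamase in ME-180 cells after 5 h with compound and EC50 EGF; AC50 values were derived for activators and inhibitors.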
# [2] = Stat Signaling Pathway (AID 446; active means well fitted curve in either direction with a large enough effect, not every such curve was filed as active;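 further: ME-180 cervical cancer cells given 40 pM IL-6 alongside compound; SIE-controlled beta-lactamase reporter measured as 460/530 nm FRET emission ratio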); details: ME-180 SIE beta-lactamase reporter, IL-6 stimulated, 5 h; at 17.2 µM (top of the series) unless noted
# Outline: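 ME-180 cells carrying a SIE-driven beta-lactamase reporter are stimulated with 40 pM IL-6 for 5 h at 37C in the presence of compound. The 460/530 nm FRET substrate ratio is read after 2.5 h at RT. Data are normalised to 300 pM IL-6 and to 125 nM JAK inhibitor controls.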
# [3] = target: Cytochrome P450 1A2 (Homo sapiens) (UniProt P05177); experiment: p450-cyp1a2 (AID 410); further: potency means the concentration at half of the fitted maximal effect
# Sequence of Cytochrome P450 1A2 (Homo sapiens) (P05177 whole entry, looked up): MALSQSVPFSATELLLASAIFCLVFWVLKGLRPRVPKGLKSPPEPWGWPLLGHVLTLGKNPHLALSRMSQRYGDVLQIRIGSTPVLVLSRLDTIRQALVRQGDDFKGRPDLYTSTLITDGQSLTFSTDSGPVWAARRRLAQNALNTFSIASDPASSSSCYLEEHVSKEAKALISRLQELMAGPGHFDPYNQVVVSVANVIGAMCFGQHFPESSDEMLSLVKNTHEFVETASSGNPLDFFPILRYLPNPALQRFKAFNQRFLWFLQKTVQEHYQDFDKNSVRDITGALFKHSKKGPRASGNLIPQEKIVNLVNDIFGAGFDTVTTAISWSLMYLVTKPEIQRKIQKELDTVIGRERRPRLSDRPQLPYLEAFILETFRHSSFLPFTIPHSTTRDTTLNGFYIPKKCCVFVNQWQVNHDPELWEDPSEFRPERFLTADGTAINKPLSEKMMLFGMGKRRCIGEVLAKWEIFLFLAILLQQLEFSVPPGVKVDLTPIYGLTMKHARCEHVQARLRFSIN
# Outline: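 Inhibition was calculated relative to 57 uM furafylline (full inhibition). The reaction used human CYP1A2 at 20nM with Luciferin-ME at its Km, 100uM, driven by an NADPH-regenerating system for 60 min at room temperature.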
# [4] = target: Glucocorticoid receptor (Homo sapiens) (UniProt P04150); experiment: GR-EFC Redistribution (AID 451); details: CHO-K1 GR-EFC translocation, beta-gal luminescence, 2 h; further: potency means the concentration at half of the fitted maximal effect
# Sequence of Glucocorticoid receptor (Homo sapiens) (P04150 whole entry, looked up, the tested form may be a part): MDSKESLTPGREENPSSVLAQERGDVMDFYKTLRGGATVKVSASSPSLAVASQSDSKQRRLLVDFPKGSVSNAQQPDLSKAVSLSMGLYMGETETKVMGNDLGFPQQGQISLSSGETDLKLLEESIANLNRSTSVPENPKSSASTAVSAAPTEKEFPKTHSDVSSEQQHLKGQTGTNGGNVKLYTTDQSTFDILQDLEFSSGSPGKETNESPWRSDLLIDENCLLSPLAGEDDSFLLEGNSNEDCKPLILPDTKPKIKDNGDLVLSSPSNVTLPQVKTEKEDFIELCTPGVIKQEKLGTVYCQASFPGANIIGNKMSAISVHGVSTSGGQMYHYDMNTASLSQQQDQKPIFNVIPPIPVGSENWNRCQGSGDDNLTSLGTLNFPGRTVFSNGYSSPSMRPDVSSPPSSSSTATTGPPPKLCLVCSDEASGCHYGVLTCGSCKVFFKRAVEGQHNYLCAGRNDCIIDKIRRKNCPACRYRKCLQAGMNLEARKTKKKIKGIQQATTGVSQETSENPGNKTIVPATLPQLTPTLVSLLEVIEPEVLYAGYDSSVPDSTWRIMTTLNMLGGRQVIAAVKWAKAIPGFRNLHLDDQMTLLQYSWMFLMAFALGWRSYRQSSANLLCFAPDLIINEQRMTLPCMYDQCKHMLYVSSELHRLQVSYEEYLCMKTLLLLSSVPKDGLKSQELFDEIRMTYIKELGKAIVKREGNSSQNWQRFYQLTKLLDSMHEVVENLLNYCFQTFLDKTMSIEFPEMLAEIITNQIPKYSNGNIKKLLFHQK
# Outline: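 CHO-K1 cells stably expressing nuclear-localized β-gal enzyme acceptor and GR fused C-terminally to the enzyme donor fragment; ligand-driven nuclear translocation restores β-gal by complementation. Compounds titrated up to 46 uM final, 2 h at 37 °C; luminescence read.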
# [5] = target: Mitogen-activated protein kinase 10 (Mus musculus) (UniProt Q61831); experiment: JNK3 AlphaScreen Assay (AID 530; active means well fitted curve in either direction with a large enough effect, not every such curve was filed as active;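 further: kinase came from lysate of stimulated human HepG2 cells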; further: potency means the concentration at half of the fitted maximal effect;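 on activity change, negative = inhibition: signal reports phosphorylation of biotinylated GST-cJun 1-79 at Ser73 with 10 µM ATP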)
# Outline: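 JNK3 came from HepG2 lysates pre-activated with IL-1beta and TNF-alpha and phosphorylated biotinylated GST-cJun (1-79) at 10 uM ATP, pH 7.6, room temperature. Compounds were titrated. AlphaScreen signal used anti-phospho-cJun (Ser73) antibody.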
# [6] = target: 3',5'-cyclic-AMP phosphodiesterase 4B (Homo sapiens) (UniProt Q07343); experiment: qHTS Assay for Inhibitors of PDE-IV (AID 607; active means well fitted activation curve with a large enough effect in the main read-out, with a control signal flat, not every such curve was filed as active)
# Sequence of 3',5'-cyclic-AMP phosphodiesterase 4B (Homo sapiens) (Q07343 whole entry, looked up): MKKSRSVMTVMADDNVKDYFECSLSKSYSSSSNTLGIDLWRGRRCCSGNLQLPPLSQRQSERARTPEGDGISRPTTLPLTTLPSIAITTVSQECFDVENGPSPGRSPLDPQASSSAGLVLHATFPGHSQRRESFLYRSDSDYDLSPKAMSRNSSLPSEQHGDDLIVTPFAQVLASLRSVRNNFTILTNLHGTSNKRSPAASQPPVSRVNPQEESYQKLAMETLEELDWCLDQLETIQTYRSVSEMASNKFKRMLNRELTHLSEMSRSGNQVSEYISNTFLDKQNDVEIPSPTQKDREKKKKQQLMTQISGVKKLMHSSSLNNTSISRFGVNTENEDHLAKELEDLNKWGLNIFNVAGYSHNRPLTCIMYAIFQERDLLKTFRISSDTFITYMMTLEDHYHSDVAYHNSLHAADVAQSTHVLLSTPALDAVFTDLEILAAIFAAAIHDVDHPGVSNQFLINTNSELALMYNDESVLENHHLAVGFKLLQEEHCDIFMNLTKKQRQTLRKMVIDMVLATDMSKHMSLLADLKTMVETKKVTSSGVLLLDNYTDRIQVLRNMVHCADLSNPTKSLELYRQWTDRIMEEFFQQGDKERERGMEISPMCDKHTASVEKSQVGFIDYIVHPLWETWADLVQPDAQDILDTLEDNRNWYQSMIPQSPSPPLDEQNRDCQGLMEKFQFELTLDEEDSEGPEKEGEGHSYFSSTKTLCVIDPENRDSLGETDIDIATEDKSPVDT
# Outline: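 HEK293 ACTOne cells with CNG channel (1000/well), endogenous PDE4; membrane potential dye, compounds up to 22.9 uM final. Fluorescence Ex 535/Em 590; RO 20-1724 (100 uM final) as reference.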
# [7] = Cell Viability - BJ (AID 421); details: BJ fibroblast viability, qHTS;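 further: potency means the concentration at half of the fitted maximal effect; cells exposed to compound for 40 hours at 37 °C before readout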
# Outline: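 Normal human BJ foreskin fibroblasts, 1500/well in complete medium, treated 40 hr at 37 °C. Cellular ATP by CellTiter-Glo luminescence; normalized to DMSO and 100 uM tamoxifen, AC50 from Hill fit.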
# [8] = Cell Viability - MRC5 (AID 434); details: MRC5 lung fibroblast viability, qHTS;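 further: potency means the concentration at half of the fitted maximal effect; potency reflects cytotoxicity seen as loss of intracellular ATP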
# Outline: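 MRC5 normal human lung fibroblasts (1500/well) were treated with compounds for 40 hr at 37 °C in complete medium, and viable cells were measured as intracellular ATP by CellTiter-Glo luminescence. AC50 came from Hill fits, normalized to DMSO and 100 uM tamoxifen.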
# [9] = Cell Viability - SK-N-SH (AID 435); details: SK-N-SH neuroblastoma cell viability qHTS;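 further: potency means the concentration at half of the fitted maximal effect; compound exposure lasted 40 h at 37 °C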
# Outline: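 Luminescent ATP signal served as the viability read-out after 40 hours of compound treatment of human neuroblastoma SK-N-SH cells. Concentration-response data, scaled between DMSO and 100 uM tamoxifen, gave AC50 values by standard Hill modeling.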
# [10] = Cell Viability - N2a (AID 540; active means well fitted curve in the direction sought with a large enough effect; an effect the other way counts as inactive or inconclusive; further: nearly all actives have a fitted effect of over 45% in size; further: potency means the concentration at half of the fitted maximal effect); details: N2a mouse neuroblastoma cell viability; activity change, negative = cytotoxicity: at 92.2 µM (top of the series)
# Outline: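 First, 1500 N2a cells per well incubate 5 hr at 37 °C; next, compounds are added and incubated 40 hr at 37 °C; finally CellTiter-Glo is added and luminescence read after 20 min, with AC50 derived by Hill modeling.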
# [11] = Cell Viability - HUV-EC-C (AID 542; active means well fitted curve in the direction sought with a large enough effect; an effect the other way counts as inactive or inconclusive; further: nearly all actives have a fitted effect of over 35% in size)
# Outline: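 Decrease in cellular ATP, quantified by luciferase luminescence, reflects toxicity in normal human vascular endothelial HUV-EC-C cells given compound for 40 hr in complete culture medium. Values are AC50s from concentration-response curves.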
# [12] = Cell Viability - H-4-II-E (AID 543; active means well fitted curve in the direction sought with a large enough effect; an effect the other way counts as inactive or inconclusive; further: nearly all actives have a fitted effect of over 35% in size)
# Outline: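 Here, cytotoxicity is measured in the rat hepatoma line H-4-II-E as loss of intracellular ATP after 40 hr compound treatment, detected by luciferase luminescence.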
# [13] = Cell Viability - SH-SY5Y (AID 544; active means well fitted curve in the direction sought with a large enough effect; an effect the other way counts as inactive or inconclusive; further: nearly all actives have a fitted effect of over 55% in size); details: SH-SY5Y neuroblastoma cell viability; viability change, negative = cytotoxic: at 92.2 µM (top of the series)
# Outline: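 Cytotoxicity is scored as a concentration-dependent fall in intracellular ATP in human SH-SY5Y cells treated 40 hr in complete culture medium. Potency is expressed as AC50 from a Hill equation fit.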
# [14] = Cell Viability - Renal Proximal Tubule (AID 545; active means well fitted curve in the direction sought with a large enough effect; an effect the other way counts as inactive or inconclusive; further: nearly all actives have a fitted effect of over 40% in size)
# Outline: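 Luminescent ATP signal (CellTiter-Glo) served as the viability read-out after 40 hr compound exposure of freshly isolated rat proximal tubule cells at 37 °C. Concentration-dependent ATP loss was fitted with the Hill equation to give AC50.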
# [15] = Cell Viability - Mesenchymal (AID 546; active means well fitted curve in the direction sought with a large enough effect; an effect the other way counts as inactive or inconclusive;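 further: cells exposed to compound for 40 hours before reading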)
# Outline: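 Normal human renal glomerulus-derived kidney mesenchymal cells, 1000 per well in complete medium, were treated with compounds for 40 hr at 37 °C. Viability was read as intracellular ATP by CellTiter-Glo luminescence; AC50 values came from Hill-equation fits of qHTS concentration-response data.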
# [16] = Cellular Toxicity (caspase-3) HepG2 (AID 654; active means well fitted curve in the direction sought with a large enough effect; an effect the other way counts as inactive or inconclusive;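 further: cells exposed to compound for 16 hours before reading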)
# Outline: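 qHTS, HepG2, 1500 cells/well, complete medium; cpd 16 h 37 °C; Caspase-Glo 3/7, 20 min RT; lum. Norm: DMSO vs 100 uM tamoxifen; AC50 Hill fit.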
# [17] = Cellular Toxicity (caspase-3) Jurkat (AID 655; active means well fitted curve in the direction sought with a large enough effect; an effect the other way counts as inactive or inconclusive;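 further: cells exposed to compound for 16 h at 37 °C before reading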)
# Outline: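 5000 Jurkat cells/well; compound 16 hr, 37 °C; Caspase-Glo 3/7 added, 20 min RT; luminescence read. Norm: DMSO = 0%, tamoxifen 100 uM = 100%. AC50, Hill model.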
# [18] = Cell Viability - Jurkat (AID 426;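 active means dose-dependent loss of cell ATP signal giving a full or clear fitted curve, ranked by lower potency value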; further: potency means the concentration at half of the fitted maximal effect); details: qHTS
# Outline: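 Seed 5000 Jurkat E6-1 cells/well; add compound; incubate 40 hr at 37 °C; add CellTiter-Glo; wait 20 min at room temperature; read luminescence. Fit concentration-response with Hill equation for AC50.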
# [19] = Cell Viability - Hek293 (AID 427;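 active means compounds whose dose-response curve shows a full or clear partial loss of cell viability, called from curve shape rather than a numeric limit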;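 further: potency means the concentration at half of the fitted maximal effect; cells exposed to compound for 40 hours at 37 °C before reading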); details: qHTS
# Outline: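 HEK293 cells in complete medium were exposed to compound for 40 hr at 37 °C, then cellular ATP was read by CellTiter-Glo luminescence. Data were normalized to DMSO (basal) and 100 uM tamoxifen (100% inhibition), and AC50 came from Hill fits.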
# [20] = Cell Viability - HepG2 (AID 433); details: qHTS;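 further: potency means the concentration at half of the fitted maximal effect; potency for ATP loss meaning cytotoxicity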
# Outline: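 Read-out is luciferase-based quantitation of cellular ATP as a measure of viable HepG2 cells after 40 h treatment at 37 °C. Signal decrease is scaled between DMSO-only and 100 uM tamoxifen controls, with AC50 fitted by the Hill equation.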
smiles,measurement,setting,value
N[C@@H](C(=O)N[C@@H]1C(=O)N2C(C(=O)O)=C(Cl)CS[C@H]12)c1ccccc1,"activity change, negative = inhibition",[1],0.208%
same,"activity, negative = inhibition",[2],1.22%
Cn1c(=O)c2c(ncn2CC(O)CO)n(C)c1=O (configuration not stated),"activity change, negative = inhibition",[1],2.4%
same,"activity, negative = inhibition",[2],1.2%
Cc1cccc(Nc2ccncc2S(=O)(=O)NC(=O)NC(C)C)c1,Potency,[3],inactive
same,"activity, negative = inhibition",[2],-16.6%
same,Potency,[4],> 20.6 µM
same,Potency,[5],inactive
Nc1ccc(S(=O)(=O)Nc2ccccn2)cc1,Potency,[3],inactive
same,"activity, negative = inhibition",[2],-7.68% and -0.177%
same,Potency,[4],> 20.6 µM
same,Potency,[5],inactive
same,outcome,[6],inactive
COc1ccc2cc3[n+](cc2c1OC)CCc1cc2c(cc1-3)OCO2,Potency,[3],5.01 µM (active)
same,Potency,[7],> 92 µM
same,Potency,[8],> 92 µM
same,Potency,[9],> 92 µM
same,"activity, negative = inhibition",[2],-1.52%
same,Potency,[4],> 20.6 µM
same,Potency,[5],inactive
same,Potency,[10],1.26 µM (active)
same,Potency,[11],inactive
same,Potency,[12],inactive
same,Potency,[13],inactive
same,Potency,[14],inactive
same,Potency,[15],inactive
same,outcome,[6],inactive
same,Potency,[16],inactive
same,outcome,[17],inactive
COc1ccc2c(c1)c(CC(=O)OCC(=O)O)c(C)n2C(=O)c1ccc(Cl)cc1,"activity change, negative = inhibition",[1],-9.7% and -8.22%
same,Potency,[3],inactive
same,"activity, negative = inhibition",[2],1.57% and -16%
same,Potency,[4],> 20.6 µM
same,Potency,[5],inactive
same,outcome,[6],inactive
O=C(O)c1cccnc1,Potency,[3],inactive
same,"activity, negative = inhibition",[2],3.94%
same,Potency,[5],inactive
same,outcome,[6],inactive
O=c1oc2c(O)c(O)cc3c(=O)oc4c(O)c(O)cc1c4c23,Potency,[3],15.8 µM (active)
same,Potency,[4],> 46 µM
same,Potency,[5],1.26 µM (active)
COc1ncnc(NS(=O)(=O)c2ccc(N)cc2)c1OC,Potency,[3],inactive
same,"activity, negative = inhibition",[2],-3.42%
same,Potency,[5],inactive
same,outcome,[6],inactive
CC1=NN(c2ccccc2)C(=O)C1,Potency,[3],12.6 µM (active)
same,Potency,[7],> 92 µM
same,Potency,[18],> 92 µM
same,Potency,[19],> 92 µM
same,Potency,[20],> 92 µM
same,Potency,[8],> 92 µM
same,Potency,[9],> 92 µM
same,"activity, negative = inhibition",[2],-2.54%
same,Potency,[4],> 46 µM
same,Potency,[5],inactive
same,Potency,[10],inactive
same,Potency,[11],inactive
same,Potency,[12],inactive
same,Potency,[13],inactive
same,Potency,[14],inactive
same,Potency,[15],inactive
same,outcome,[6],inactive
same,Potency,[16],inactive
same,outcome,[17],inactive
NNC(=O)c1ccncc1,Potency,[3],6.31 µM (active)
same,Potency,[7],> 92 µM
same,Potency,[18],> 92 µM
same,Potency,[19],> 92 µM
same,Potency,[20],> 92 µM
same,Potency,[8],> 92 µM
same,Potency,[9],> 92 µM
same,"activity, negative = inhibition",[2],3.44% and 12.3%
same,Potency,[4],> 20.6 µM
same,Potency,[5],inactive
same,Potency,[10],inactive
same,Potency,[11],inactive
same,Potency,[12],inactive
same,Potency,[13],inactive
same,Potency,[14],inactive
same,Potency,[15],inactive
same,outcome,[6],inactive
same,Potency,[16],inactive
same,outcome,[17],inactive
Cc1noc(NS(=O)(=O)c2ccc(N)cc2)c1C,Potency,[3],inactive
same,Potency,[7],> 92 µM
same,Potency,[18],> 92 µM
same,Potency,[19],> 92 µM
same,Potency,[20],> 92 µM
same,Potency,[8],> 92 µM
same,Potency,[9],> 92 µM
same,"activity, negative = inhibition",[2],7.81% and 5.09%
same,Potency,[5],inactive
same,Potency,[10],inactive
same,Potency,[11],inactive
same,Potency,[12],inactive
same,Potency,[13],inactive
same,Potency,[14],inactive
same,Potency,[15],inactive
same,outcome,[6],inactive
same,Potency,[16],inactive
same,outcome,[17],inactive
